High-throughput results (PubChem BioAssay)
PostGolgi yeast – growth inhibition of a yeast mutant, post-Golgi transport screen. inhibition, % at 10 µM. AID 739. post-Golgi transport phenotypic cell assay. 98,000 compounds, 0.9% hits;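 further: yeast cells grown in 1536-well plates; yeast grown about 18 h at 30C before absorbance read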
PostGolgi ctrl – growth of the yeast control strain, post-Golgi counter-screen | efflux-deficient yeast background strain, growth absorbance A615, 16 h | inhibition, % at 10 µM | 98,000 compounds, 5% hits
CYP2C19 activ – cytochrome P450 2C19 (human) activation; 96,000 tested, under 10 active; AID 1025; recombinant CYP2C19, luciferin-H EGE luminescence; hits give high values; 0 = fully inhibited enzyme, 1 = untreated enzyme; P33261; activation factor at 5 µM;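 active means activation factor of at least 2 at 5 µM in the primary screen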
CYP2C19 inhib – inhibitors of human CYP2C19; P33261; CYP2C19 Supersomes, luciferin-H EGE luminescence, 30 min; inhibition, % at 5 µM; 96,000 compounds, 21% hits; AID 778;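 active means CYP2C19 inhibition above a set limit at 5 µM in the primary screen, cut at about 50% in these data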
CYP2C9 inhib – human CYP2C9 inhibition; AID 777; P11712; 96,000 compounds, 20% hits; CYP2C9 Supersomes, luciferin-H conversion, luminescence; inhibition, % at 5 µM;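 active means blocking of liver enzyme CYP2C9 beyond about 50% at 5 µM, limit read from the data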
Target sequence (P11712 whole entry, looked up): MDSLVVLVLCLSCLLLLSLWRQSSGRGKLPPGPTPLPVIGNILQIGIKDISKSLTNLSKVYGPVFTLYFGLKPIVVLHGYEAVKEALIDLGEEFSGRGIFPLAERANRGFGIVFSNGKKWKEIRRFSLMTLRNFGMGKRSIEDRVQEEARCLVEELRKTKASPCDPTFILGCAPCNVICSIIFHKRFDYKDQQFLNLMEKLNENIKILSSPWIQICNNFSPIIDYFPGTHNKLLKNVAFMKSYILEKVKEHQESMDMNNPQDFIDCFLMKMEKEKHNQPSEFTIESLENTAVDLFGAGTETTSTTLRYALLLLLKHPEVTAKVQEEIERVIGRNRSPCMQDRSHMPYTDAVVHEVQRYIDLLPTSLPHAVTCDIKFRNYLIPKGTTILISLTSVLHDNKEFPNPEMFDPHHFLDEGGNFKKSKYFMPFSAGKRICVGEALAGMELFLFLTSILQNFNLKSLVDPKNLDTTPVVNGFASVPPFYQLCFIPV
CYP2C9 act – CYP2C9 (human) activation; recombinant CYP2C9, luciferin-H conversion, luminescence; hits give high values; factor 1 = untreated enzyme, 0 = blocked; 96,000 compounds, 1.4% hits; activation factor at 5 µM; AID 1024; P11712;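 active means activation factor of 2 or more for CYP2C9 at a 5 µM dose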
A number is an active result; i = inactive; nt = not tested or not shown. In the library only some 32% were active in any assay of this set; here they are far more common. Unless noted, no stated cut-off is given here; in the data, active means inhibition above about 30%; inactive means the rest.

SMILES	PostGolgi yeast	PostGolgi ctrl	CYP2C19 activ	CYP2C19 inhib	CYP2C9 inhib	CYP2C9 act
CCCCNC(=O)c1onc(CSc2ccc(Cl)cc2)c1C(=O)O	i	i	i	i	86.5	i
O=C(Cn1nc(C(F)(F)F)c2c1CCC2)N1CCN(c2ccccc2)CC1	i	i	i	89	i	2.3
C=CCc1cccc(/C=N/n2cnnc2)c1O	i	i	i	66	i	i
CCn1c(SCc2ccc(C(=O)Nc3nccs3)cc2)nnc1-c1ccc(N)cc1	i	i	i	i	67.8	i
O=C(O)CSc1nnc(-c2cc3ccccc3o2)n1-c1ccccc1	i	i	i	i	i	i
Nc1ccc(-c2nc3ccc(-c4nc5ccccc5o4)cc3[nH]2)cc1	i	i	i	i	i	i
CC(=O)Nc1ccc(SCC(=O)N(CCC#N)c2cc(C)cc(C)c2)cc1	i	i	i	82	70	i
O=C(N/N=C/c1cn(-c2ccccc2)nc1-c1ccccc1)c1ccco1	i	i	i	i	i	i
O=C(O)c1ccccc1CSc1ncn[nH]1	i	i	i	i	i	i
O=C(COc1ccc(S(=O)(=O)NC2CCCCC2)cc1)NCC1CCCO1 (centres undefined)	i	i	i	i	i	i
O=C(NCc1ccncc1)C(F)(F)C(F)(F)C(=O)NCc1ccncc1	i	i	i	i	93	i
COc1ccccc1-c1cc(C(=O)Nc2c(F)cc(F)cc2Br)no1	i	i	i	i	i	i
CCOc1ccccc1NC(=O)c1c(NC(=O)CNCc2ccco2)sc2c1CCC2	nt	nt	i	i	i	i
Cn1nc(-c2ccc(Cl)cc2)c2cc(C(=O)NCC3CCCO3)sc21 (centres undefined)	i	i	i	i	53	i
Cc1ccccc1Cc1c(C)nc2nc(SCC(=O)NCc3ccco3)nn2c1C	i	i	i	i	66.1	i
CCN(CC)c1ccc(NC(=O)c2cnc3ccccn3c2=O)c(C)c1	i	i	i	i	i	i
Cc1cc(C(=O)CSc2nnnn2-c2ccccc2)c(C)n1CC1CCCO1 (centres undefined)	i	i	i	i	i	i
Cc1onc(-c2ccccc2)c1C(=O)Nc1ccc2c(C)cc(=O)oc2c1	i	i	i	i	i	i
COc1ccc2nc(SCC(=O)Nc3ccc(S(=O)(=O)Nc4nccc(C)n4)cc3)[nH]c2c1	i	i	i	i	i	i
COc1cccc(/C=N/NC(=O)CCc2c(C)n[nH]c2C)c1	i	i	i	i	i	i
C/C(CC(=O)NCc1ccco1)=N\NC(=O)C(c1ccccc1)c1ccccc1	i	i	i	i	51	i
CCC(C)OC(=O)C1=C(C)NC(=O)NC1c1ccc(F)cc1 (centres undefined)	i	i	i	95.3	i	i
Fc1ccccc1Nc1nc2ccccc2n2nnnc12	i	50.9	i	i	i	i
COc1cccc(Nc2c(F)c(F)c(F)c(F)c2C(=O)O)c1	i	i	i	i	61	i
O=C(C1CCCN(Cc2ccccc2Br)C1)N1CCCCC1 (centres undefined)	i	i	i	i	i	i
SMILES	PostGolgi yeast	PostGolgi ctrl	CYP2C19 activ	CYP2C19 inhib	CYP2C9 inhib	CYP2C9 act
CC(=O)c1c(C(C)=O)c(C)n(-c2nc(-c3ccccc3)c(C)s2)c1C	i	i	i	i	i	i
CCCCS(=O)(=O)c1sc2nc(C)cc(C)c2c1N	i	i	i	89	i	2.7
CC(=O)Nc1ccc(S(=O)(=O)N2CCC(NC(C)=O)(c3cccc(F)c3)CC2)cc1	nt	nt	i	93	75	i
CC(=O)Nc1ccc(Nc2ncnc3c2cnn3-c2ccc(C)cc2C)cc1	i	i	i	54.3	51.6	i
COc1ccc(Nc2ncnc3c2cnn3Cc2ccc(C)cc2)cc1	i	i	i	i	i	i
O=S(=O)(/N=S1/CC=CCN1S(=O)(=O)c1ccccc1)c1ccccc1 (centres undefined)	i	i	i	i	55	i
Cc1ccc(NC(=O)CN2C(=O)S/C(=C\c3cccn3C)C2=O)cc1	i	i	i	i	76	i
COc1ccc(Br)cc1/C=C/C(=O)Nc1c(C)cccc1C	i	i	i	i	i	2.1
Cc1c(C(=O)O)oc2ccc(S(=O)(=O)N3CC(C)CC(C)C3)cc12 (centres undefined)	i	i	i	i	i	i
O=C(NC1=NCCS1)c1ccc(-c2ccc(Cl)cc2)o1	i	i	i	i	i	i
Cn1c(C(=O)NCc2ccccn2)cc2c(=O)n3ccccc3nc21	i	i	nt	nt	nt	nt
Cc1nc(N2CCC3(CC2)OCCO3)c2nnn(Cc3ccccc3F)c2n1	i	i	i	69	75	i
CCCCNC(=O)c1ccc(NS(=O)(=O)c2ccccc2)cc1	i	i	i	i	93	i
CCOC(=O)CCP(=O)(O)C(C)(O)c1ccccc1 (centres undefined)	i	i	i	i	i	i
CN(C)c1oc(-c2ccccc2Cl)nc1P(=O)(c1ccccc1)c1ccccc1	30.8	i	i	i	67.2	i
Cc1ccc(N(CC(=O)NCCc2ccccc2)S(=O)(=O)c2c(C)noc2C)cc1	i	i	i	84	i	i
CCn1c(SCC(=O)OC(C)C)nnc1-c1cccc(Cl)c1	i	i	i	55	i	i
CCCCC(NC(=O)c1ccccc1)C(=O)OCC(=O)N1c2ccccc2Sc2ccccc21 (centres undefined)	i	i	i	i	93.7	i
COc1ccc(CN(C(=O)c2ccc3c(c2)OCCO3)C(C(=O)NC2CCCCC2)c2ccc3ncccc3c2)cc1 (centres undefined)	i	i	i	62.1	i	i
CSc1cccc(NC(=O)C2CCCN2S(=O)(=O)c2ccc(Br)s2)c1 (centres undefined)	i	i	i	97.5	74.4	i
COc1ccc(/C=N/n2c(-c3cccs3)n[nH]c2=S)cc1	i	39.7	i	i	i	i
CCn1cc(C(=O)N2CCOCC2)c(=O)c2cc(S(=O)(=O)N(C)C)ccc21	i	i	i	i	i	i
COc1cccc(NC(=O)CSc2nnc(-c3ccc(C)cc3)o2)c1	i	i	i	i	i	i
O=C(C1CC(=O)N(c2ccccc2)C1)N1CCN(C2=NS(=O)(=O)c3ccccc32)CC1 (centres undefined)	i	i	i	i	i	i
Cc1cc2ncn(-c3ncnc4sc(C)c(C)c34)c2cc1C	i	i	i	91	83	i
SMILES	PostGolgi yeast	PostGolgi ctrl	CYP2C19 activ	CYP2C19 inhib	CYP2C9 inhib	CYP2C9 act
Cc1ccc2[nH]c(=O)c(C(c3nnnn3Cc3ccccc3)N3CCc4ccccc43)cc2c1 (centres undefined)	i	i	i	i	i	i
COc1ccc(C(=O)NNC(=O)CN2CCC(n3nnc4cc(C(F)(F)F)ccc43)CC2)cc1	i	i	i	i	i	i
CC(CN1CCCCC1)OC(=O)C1c2ccccc2Oc2ccccc21 (centres undefined)	i	i	i	72	i	i
CCN(CC)C(=O)CSc1ncnc2c(-c3cccs3)nsc12	i	i	i	i	i	i
COC(=O)[C@H](CCSC)NC(=O)NCc1ccc(S(N)(=O)=O)cc1	i	i	i	i	i	i
Cc1ccc(S(=O)(=O)Nc2ccc3nc(N)sc3c2)cc1	i	i	i	99	95	i
